Screening data (PubChem BioAssay)
The list is not random: actives were taken first. Their share in the collection is about 3.1%.
BoNT A protease: inhibitors of Botulinum neurotoxin A light chain protease; multiplex microsphere protease substrate cleavage, flow cytometry; inhibition, % at 10 µM; 360,000 tested, 0.17% active; AID 588499; further: plate controls were buffer without enzyme for full effect and enzyme alone for no effect
Anthrax LF inh2: blocks Bacillus anthracis lethal factor protease; P15917; multiplex microsphere protease cleavage assay, LF; inhibition, % at 10 µM; 360,000 tested, 0.12% active; AID 588501; further: plate controls were buffer without enzyme for full effect and enzyme alone for no effect
Target sequence (P15917 whole entry, looked up): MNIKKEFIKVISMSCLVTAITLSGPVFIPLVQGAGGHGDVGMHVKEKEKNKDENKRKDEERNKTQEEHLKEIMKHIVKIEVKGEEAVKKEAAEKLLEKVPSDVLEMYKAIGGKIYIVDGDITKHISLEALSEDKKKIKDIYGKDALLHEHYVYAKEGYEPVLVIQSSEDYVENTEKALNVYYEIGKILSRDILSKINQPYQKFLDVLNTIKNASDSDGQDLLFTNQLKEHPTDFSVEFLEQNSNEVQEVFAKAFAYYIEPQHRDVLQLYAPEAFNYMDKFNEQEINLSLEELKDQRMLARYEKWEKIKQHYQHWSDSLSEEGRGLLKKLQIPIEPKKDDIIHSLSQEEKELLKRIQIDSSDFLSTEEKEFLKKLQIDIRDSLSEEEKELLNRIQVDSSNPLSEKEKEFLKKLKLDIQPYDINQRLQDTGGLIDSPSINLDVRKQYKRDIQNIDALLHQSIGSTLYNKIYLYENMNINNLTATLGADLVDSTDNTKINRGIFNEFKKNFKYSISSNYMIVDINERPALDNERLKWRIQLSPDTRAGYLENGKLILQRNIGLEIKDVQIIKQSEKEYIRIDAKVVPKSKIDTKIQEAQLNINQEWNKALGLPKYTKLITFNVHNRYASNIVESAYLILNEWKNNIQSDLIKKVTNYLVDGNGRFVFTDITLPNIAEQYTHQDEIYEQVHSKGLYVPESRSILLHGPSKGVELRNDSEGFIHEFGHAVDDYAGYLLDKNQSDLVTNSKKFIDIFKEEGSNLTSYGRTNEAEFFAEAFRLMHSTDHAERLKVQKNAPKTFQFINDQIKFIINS
Autofluor counter: compound fluorescence in toxin protease inhibitor counterscreen | 360,000 tested, 3.1% active | compound autofluorescence counterscreen, microsphere flow cytometry; stronger effect = higher value | fluorescence intensity (concentration not given with the values); in the data active means fluorescence intensity above about 16000; inconclusive means no clear call, values can overlap the other calls
SSB-PriA inh: blocks PriA binding to SSB C-terminal tail; inhibition, % at 33 µM; AID 1272365; AlphaScreen SSBct-PriA binding, biotinylated peptide; 430,000 tested, 0.6% active; in the data active means inhibition mostly above about 37%, no sharp cut-off; inactive means mostly below about 20%;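 further: plate controls were negative control peptide for no effect and reference peptide for full effect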
BoNT-F LC inh: blocks Botulinum neurotoxin F light chain protease; Multiplex microsphere protease cleavage assay, flow cytometry; inhibition, % at 10 µM; 360,000 tested, 0.22% active; in the data active means inhibition above about 35%, passing the limit was not always enough; inconclusive means no clear call, values can overlap the other calls; further: plate controls were buffer without enzyme for full effect and enzyme alone for no effect
* = called active by the depositor; u = inconclusive; x = not tested or not shown. Unless noted, no stated cut-off is given here; in the data, active means inhibition above about 30%; inconclusive means no clear call, values can overlap the other calls; inactive means below that.

SMILES | BoNT A protease | Anthrax LF inh2 | Autofluor counter | SSB-PriA inh | BoNT-F LC inh
Cc1ccc(C=NNC(=O)c2c[nH]c3ccccc23)o1 | x | x | x | -11 | x
Clc1cc2c(c3ncccc13)OCN(Cc1cccnc1)C2 | x | x | x | 101* | x
O=C(O)CCC(=O)Nc1ccccc1F | x | x | x | -1 | x
CC(=O)N1c2ccc(S(=O)(=O)N3CCc4ccccc43)cc2C[C@@H]1C | x | x | x | -6 | x
c1ccc(CN2CCC(=NNc3nc4ccccc4s3)CC2)cc1 | x | x | x | 22 | x
N#C/C(=C\c1ccc[nH]1)S(=O)(=O)c1ccccc1 | -2 | -2 | 16572* | 2 | -5
CC1=NN(C(=O)Cn2ccc([N+](=O)[O-])n2)C(O)(C(F)(F)F)C1 (stereo not drawn) | 0 | 1 | 2454 | -6 | -4
COc1cccc(C2NC(=O)c3ccccc3O2)c1OC (stereo not drawn) | u | -13 | 18893* | -1 | 3
CC1CCN(S(=O)(=O)c2ccc3c(c2)c(=O)c(C(=O)NCc2ccco2)cn3C)CC1 | 2 | 0 | 3321 | 4 | 38*
Cc1ccc(NC(=O)Cn2cnc3sc(C(=O)NCc4ccco4)c(C)c3c2=O)cc1Cl | 4 | -6 | 21778* | -10 | 4
C1=C(CCNCc2ccccc2)CCCC1 | u | -2 | 23029* | -5 | -5
Cc1ccc(S(=O)(=O)N2CCCC(c3nnc(-c4cccs4)o3)C2)cc1 (stereo not drawn) | x | x | x | -3 | x
COc1ccccc1C1Nc2ccccc2NC2=C1C(=O)CC(C)(C)C2 (stereo not drawn) | -1 | 3 | 3659 | -10 | 37*
CCN1CCN(C(=O)NCC(C)(O)c2cc3ccccc3s2)C(=O)C1=O (stereo not drawn) | x | x | x | 3 | x
O=C(c1ccccn1)N1CCN(C(=O)c2ccccn2)CC1 | 0 | 0 | 16386* | -13 | -2
CCN(CC)S(=O)(=O)c1ccc(C(=O)Nc2nc3ccc4ccccc4c3s2)cc1 | x | x | x | 5 | x
COC(=O)c1[nH]c2cccc(OC)c2c1NC(=O)CN(C)CC1OCCO1 | -1 | -12 | 16319* | -4 | -2
C=CCn1c(Cc2c(C)[nH]c3ccccc23)nnc1SCC(=O)NCc1ccc(F)cc1 | -2 | 1 | 5505 | 7 | -26
O=P(Nc1ccccc1)(Nc1ccccc1)Oc1cccc(Cl)c1 | u | -18 | 17171* | 5 | 18
Cc1c(OCC(=O)N2C[C@H]3C[C@H](C2)c2cccc(=O)n2C3)ccc2c3c(c(=O)oc12)CCCC3 | x | x | x | 0 | x
COc1cc(SC)ccc1C(=O)NCCOc1ccc(Cl)cc1 | 0 | -1 | 2391 | -8 | -1
O=C(Nc1cc(Cl)cc(Cl)c1)C(NCCO)c1ccccc1 (stereo not drawn) | 2 | -1 | 22640* | -7 | 0
COc1ccc(C)c2sc(N(CCCn3ccnc3)C(=O)Cc3ccccc3)nc12 | x | x | x | 33* | x
C=CCNC(=S)Nc1ccccc1 | 1 | -5 | 9515 | -8 | 0
O=S(=O)(Cc1ccco1)C1CCN(S(=O)(=O)C2CC2)C1 (stereo not drawn) | x | x | x | -8 | x
SMILES | BoNT A protease | Anthrax LF inh2 | Autofluor counter | SSB-PriA inh | BoNT-F LC inh
CS(=O)(=O)N1CCCC(C(=O)Nc2nc(-c3cc(Cl)sc3Cl)cs2)C1 (stereo not drawn) | x | x | x | 3 | x
COc1ccc(C)c(NC(=O)C2CC(=O)NC3=C2C(=O)CCC3)c1 (stereo not drawn) | 0 | 4 | 4765 | -4 | -5
O=C1CC(NNC(=O)c2ccc(Br)cc2)C(=O)N1 (stereo not drawn) | 5 | 8 | 3778 | 2 | 43*
CC1=CC(=O)C(C(C)C)=C/C1=C(\c1cc(C(C)C)c(O)cc1C)c1ccccc1S(=O)(=O)O | x | x | x | 59* | x
Cc1oc(-c2ccccc2F)nc1CN1CCC(C(=O)NC2CC2)CC1 | 1 | -2 | 20198* | -11 | 4
Clc1ccccc1OCCn1ccnc1 | 0 | 2 | 20725* | -9 | 3
O=C(CSc1nc(O)c(Cc2ccccc2)c(=O)[nH]1)Nc1ccccc1 | u | -3 | u | 5 | 5
Cn1c(=O)cc(SCC(=O)NCCN2CCN(c3ccccc3F)CC2)c2cc(Cl)ccc21 | u | 2 | 22129* | -4 | 2
O=C(Nc1cc(Cl)ccc1-n1cncn1)c1ccc(Br)o1 | 1 | 2 | 4252 | 1 | 5
O=C(O)c1ccccc1C(=O)Nc1ccccn1 | 1 | -2 | 23171* | -13 | 1
Cc1oc(-c2ccc(Cl)cc2)nc1CN1CCC(C(=O)NCc2cccnc2)CC1 | -2 | -2 | 16967* | -3 | -6
Cn1nc(CN(Cc2ccco2)S(=O)(=O)c2cccs2)c2c1CCC2 | x | x | x | -2 | x
